Screening data (PubChem)
ASM inhibitor: human S-ASM enzyme inhibition; placental ASM, HMU-PC fluorogenic substrate, 60 min; Potency, µM (series often up to 57.5 µM), inactives show at the top dose activity change, negative = inhibition, usual class: inhibitors; 340,000 tested, 0.006% active; P17405; also: potency is read from the fitted curve at half-maximal effect
Target sequence (P17405 47-631 limits assumed): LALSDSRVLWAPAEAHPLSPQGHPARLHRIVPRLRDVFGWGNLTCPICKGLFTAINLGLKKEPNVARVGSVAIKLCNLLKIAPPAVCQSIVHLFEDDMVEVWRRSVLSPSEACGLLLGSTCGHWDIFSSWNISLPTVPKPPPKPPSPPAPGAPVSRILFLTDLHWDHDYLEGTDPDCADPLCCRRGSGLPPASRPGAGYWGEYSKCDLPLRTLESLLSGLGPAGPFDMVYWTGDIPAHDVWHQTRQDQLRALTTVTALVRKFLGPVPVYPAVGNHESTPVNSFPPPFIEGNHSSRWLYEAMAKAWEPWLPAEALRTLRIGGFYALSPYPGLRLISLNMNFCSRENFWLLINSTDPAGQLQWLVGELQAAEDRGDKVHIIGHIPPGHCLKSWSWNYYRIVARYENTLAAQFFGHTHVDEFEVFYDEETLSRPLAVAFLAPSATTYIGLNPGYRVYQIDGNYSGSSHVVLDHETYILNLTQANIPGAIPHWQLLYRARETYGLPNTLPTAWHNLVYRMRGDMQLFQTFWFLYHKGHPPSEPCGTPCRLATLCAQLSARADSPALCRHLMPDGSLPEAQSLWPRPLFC
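Fluorogenic HMU-PC substrate (9 uM final) is turned over by placental ASM in 60 min at 37 C after a 10 min compound preincubation. Reaction ended by alkaline stop (pH 10), with fluorescence read at 386/447 nm.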
IL1B secr inh: inhibitors of inflammasome signaling (IL-1 beta secretion); THP-1 LPS/ATP IL-1B secretion, AlphaLISA, 16 h; active compounds read low; activity change, % at 57.5 µM; 360,000 tested, 4.7% active; AID 743279; in the data active = activity change below about -50%; inconclusive = mostly about -30% to -49%; also: % is scaled to controls: 0 for no effect and ±100 for the full control effect
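Secreted IL-1B measured by AlphaLISA bead assay after 16 h compound exposure of THP-1 cells; compounds (final up to 57.5 uM) added 1 h before LPS (250 ng/mL) and ATP (1.25 mM) stimulation; lower signal means less secretion.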
HepG2 tox: counter-screen for TGF-b inhibitors: cytotoxicity in HepG2 cells | HepG2 CAGA-GFP viability, ATP luminescence, 18 h | Potency, µM (doses to about 46.1 µM), inactives show top-dose activity change, negative = cytotoxicity, hits mostly cytotoxic | 410,000 tested, 0.76% active | AID 588856; also: potency is read from the fitted curve at half-maximal effect
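HepG2 CAGA-GFP cells (1000/well, DMEM with 1% FBS) received compound, then TGF-beta at 500 pg/mL final, and were incubated 18 hours at 37 degrees C. Viability was read by CellTiter-Glo luminescence. Media-only wells were set as complete cell-killing and DMSO as no toxicity.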
DT40 TDP1 CPT: growth inhibition of DT40 Tdp1-/-;hTDP1 cells with camptothecin (screen for TDP1 inhibitors) | chicken DT40 Tdp1-/-;hTDP1 cells + 20 nM CPT, ATP luminescence, 48 h | Potency, µM (titrated, usually from 46.2 µM), without a hit: at the top dose activity change, negative = growth inhibition, actives largely listed as inhibitors | 420,000 tested, 12% active; also: potency is read from the fitted curve at half-maximal effect; % is scaled to controls: 0 for no effect and ±100 for the full control effect; nearly all actives have a fitted effect of over 55% in size
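Chicken DT40 Tdp1-/- cells complemented with human TDP1, 400 cells/well, exposed to compounds plus 20 nM camptothecin for at least 48 h at 37 C; viability read as ATP content by CellTiter-Glo luminescence.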
TDP1 cell noCPT: qHTS for Inhibitors of human tyrosyl-DNA phosphodiesterase 1 (TDP1): qHTS in cells in absence of CPT | DT40 Tdp1-/- hTDP1 cells, no CPT, ATP luminescence, 48 h | Potency, µM (series often up to 46.2 µM), for the others: top-dose activity change, negative = growth inhibition, usual class: inhibitors | 420,000 tested, 15% active | AID 686978, 2013; also: potency is read from the fitted curve at half-maximal effect; % is scaled to controls: 0 for no effect and ±100 for the full control effect; nearly all actives have a fitted effect of over 55% in size
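Growth of hTDP1-complemented DT40 Tdp1-knockout cells is measured by ATP luminescence after at least 48 hr compound exposure at 37 °C, with DMSO substituting for the 20 nM CPT used in the parallel screen.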
TGFb SMAD3 inh: TGF-b pathway inhibition; 410,000 tested, 1.2% active; Potency, µM (top dose mostly 46.1 µM), for the others: top-dose activity, negative = inhibition, most hits filed as inhibitors; HepG2 CAGA-GFP TGF-b/SMAD3 reporter, GFP fluorescence, 18 h; TGF-beta stimulated, 500 pg/mL final; AID 588855; also: potency is read from the fitted curve at half-maximal effect; % is scaled to controls: 0 for no effect and ±100 for the full control effect; nearly all actives have a fitted effect of over 65% in size
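GFP signal (ex488/em500-530) from TGF-beta-stimulated HEPG2 CAGA-GFP cells, 500 pg/mL final, 18 h at 37 degrees C in DMEM plus 1% FBS, normalized to unstimulated and DMSO-stimulated controls.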
The depositor's hits bear a star; [ ] = another dose, or the depositor's remark. Rows were chosen to be rich in hits. Some 19% of all compounds tested hit in one or more screens of this group. Unless noted, calls follow the shape of the dose curve; as a rule, active = well fitted curve in the direction sought with a large enough effect; inconclusive = small, poorly fitted or top-dose-only effect, or another doubt; inactive = no such curve, though single readings can be large; an effect the other way counts as inactive or inconclusive.

O=C(Nc1ccncc1)C1CCN(S(=O)(=O)c2ccc(Cl)cc2)CC1 was read as ASM inhibitor 2%, IL1B secr inh 12, HepG2 tox -7%, DT40 TDP1 CPT 23µM*, TDP1 cell noCPT 16µM* and TGFb SMAD3 inh 5%.
`CN(C)S(=O)(=O)N1CCC(Oc2ccc(C(=O)N3CCCCCC3)cc2)CC1` gave IL1B secr inh 6, HepG2 tox -9%, DT40 TDP1 CPT 23µM*, TDP1 cell noCPT 13µM* and TGFb SMAD3 inh -15%.
COc1cccc(-c2cn3c(n2)sc2cc(C(=O)NCCc4ccccc4)ccc23)c1 was read as HepG2 tox -40%, DT40 TDP1 CPT 7.3µM*, TDP1 cell noCPT 7.3µM* and TGFb SMAD3 inh -7%.
CCOC(=O)c1[nH]c2cc3c(cc2c1NC(=O)CN1CC(C)CC(C)C1)OCO3 (stereo unspecified) was read as ASM inhibitor -1%, IL1B secr inh -17, HepG2 tox -19%, DT40 TDP1 CPT inconclusive, TDP1 cell noCPT 26µM* and TGFb SMAD3 inh inconclusive.
`Cc1ccc(CN(Cc2cc3cccc(C)c3[nH]c2=O)C(=S)NCCCN(C)C)cc1` gave ASM inhibitor -5%, IL1B secr inh -77*, HepG2 tox -7%, DT40 TDP1 CPT inconclusive, TDP1 cell noCPT inconclusive and TGFb SMAD3 inh 7%.
Cc1cc(C)cc(NC(=O)CSc2nc3nc(C)cc(C)c3c(=O)[nH]2)c1 was read as ASM inhibitor -7%, IL1B secr inh -7, HepG2 tox -13%, DT40 TDP1 CPT -22%, TDP1 cell noCPT -2% and TGFb SMAD3 inh 4%.
Screening Cc1cccc(C)c1N1C(=O)c2ccccc2NC(=O)C1C(=O)NCCc1ccccc1 (stereo unspecified) returned IL1B secr inh 16, DT40 TDP1 CPT -17% and TDP1 cell noCPT -14%.
`COC(=O)c1ccc(CN2CCC3(CCC(CNC(=O)c4ccco4)O3)CC2)cc1` (stereo unspecified) gave DT40 TDP1 CPT -27% and TDP1 cell noCPT -15%.
Screening COc1cccc(OC)c1C(=O)Nc1cccc(-c2nc3cc(C)cc(C)c3o2)c1 returned HepG2 tox -32%, DT40 TDP1 CPT 13µM*, TDP1 cell noCPT 7.3µM* and TGFb SMAD3 inh inconclusive.
`CN(C)CCSc1nc(O)c(-c2ccccc2)c(=O)n1-c1ccccc1` gave ASM inhibitor 2%, IL1B secr inh 13, HepG2 tox 20%, DT40 TDP1 CPT 3%, TDP1 cell noCPT 0% and TGFb SMAD3 inh -6%.
Cn1nc(C(C)(C)C)cc1NC(=O)C1(C)CCN1C(=O)c1ccccc1CCc1ccccc1 (stereo unspecified) was read as IL1B secr inh -5, HepG2 tox -15%, DT40 TDP1 CPT 18µM*, TDP1 cell noCPT inconclusive and TGFb SMAD3 inh inconclusive.
`CCc1ccccc1Nc1nn2c(=O)c3ccc(C(=O)NCc4ccccc4Cl)cc3nc2s1` gave HepG2 tox 2%, DT40 TDP1 CPT inconclusive, TDP1 cell noCPT 9.2µM* and TGFb SMAD3 inh -27%.
`COc1ccc(C)c2sc(N(CCN(C)C)C(=O)c3cccc(N4C(=O)CCC4=O)c3)nc12` gave IL1B secr inh -6, HepG2 tox -4%, DT40 TDP1 CPT 1%, TDP1 cell noCPT -20% and TGFb SMAD3 inh 18%.
Screening CC(C)NC(=O)CCc1nc2cccnc2n1-c1ccccc1 returned ASM inhibitor 0%, IL1B secr inh -8, HepG2 tox -10%, DT40 TDP1 CPT -9%, TDP1 cell noCPT -2% and TGFb SMAD3 inh 0%.
Screening COc1cc(OC)c(N(C)S(=O)(=O)c2cccc(C(=O)OCC(=O)NCc3ccco3)c2)cc1Cl returned ASM inhibitor -5%, IL1B secr inh 0, HepG2 tox 0%, DT40 TDP1 CPT inconclusive, TDP1 cell noCPT inconclusive and TGFb SMAD3 inh -13%.
Screening CC(=O)c1ccc(C(=O)N(Cc2cccnc2)c2nc3c(Cl)cccc3s2)cc1 returned HepG2 tox -21%, DT40 TDP1 CPT 26µM*, TDP1 cell noCPT inconclusive and TGFb SMAD3 inh inconclusive.
For O=C(COC(=O)c1cnccn1)c1ccc([N+](=O)[O-])cc1 the results were ASM inhibitor 0%, IL1B secr inh -54*, HepG2 tox -16%, DT40 TDP1 CPT 23µM*, TDP1 cell noCPT inconclusive and TGFb SMAD3 inh 8%.
Screening CC(=O)Nc1ccc(NC(=O)C(C)OC(=O)/C=C/c2cn(-c3ccccc3)nc2-c2cccnc2)cc1 (stereo unspecified) returned ASM inhibitor 5%, IL1B secr inh inconclusive, HepG2 tox -7%, DT40 TDP1 CPT inconclusive, TDP1 cell noCPT 21µM* and TGFb SMAD3 inh -5%.
Screening Nc1nc(COC(=O)C2CC(=O)N(CCc3ccccc3)C2)nc(Nc2ccccc2)n1 (stereo unspecified) returned ASM inhibitor -1%, IL1B secr inh 15, HepG2 tox -12%, DT40 TDP1 CPT -14%, TDP1 cell noCPT 2% and TGFb SMAD3 inh 1%.
For Cc1cc(C)c2cc(C#N)c(N3CCCN(C(=O)c4cnccn4)CC3)nc2c1 the results were ASM inhibitor 123%, IL1B secr inh -3, HepG2 tox 15%, DT40 TDP1 CPT -8%, TDP1 cell noCPT 18µM* and TGFb SMAD3 inh -8%.
Cn1c(=O)[nH]c(=O)c2c1nc(Br)n2CCSc1ncccn1 was read as ASM inhibitor 4%, IL1B secr inh 8, HepG2 tox -4%, DT40 TDP1 CPT 4%, TDP1 cell noCPT -8% and TGFb SMAD3 inh -17%.
CCOC(=O)c1sc2nc(CC(=O)OC)nc(N3CCN(c4ccccn4)CC3)c2c1C was read as ASM inhibitor -20%, IL1B secr inh -12, HepG2 tox -16%, DT40 TDP1 CPT 23µM*, TDP1 cell noCPT 18µM* and TGFb SMAD3 inh -3%.
`O=C(N/N=C/c1c[nH]c2ccccc12)c1cc(-c2ccccc2)n[nH]1` gave ASM inhibitor -8%, IL1B secr inh -66*, HepG2 tox -46%, DT40 TDP1 CPT 0%, TDP1 cell noCPT -9% and TGFb SMAD3 inh -6%.
C[C@H](NC(=O)Cc1ccccc1)C(=O)N1CCC2(CC1)NCCc1[nH]cnc12 was read as ASM inhibitor 1%, IL1B secr inh 12, HepG2 tox 0%, DT40 TDP1 CPT -22%, TDP1 cell noCPT 1% and TGFb SMAD3 inh 7%.
For Cc1ccc(C)c(N2CCN(CCCNC(=O)Cn3cc4c(n3)CCCCC4)CC2)c1 the results were ASM inhibitor -1%, IL1B secr inh inconclusive, HepG2 tox -105%, DT40 TDP1 CPT 4.6µM*, TDP1 cell noCPT 6.5µM* and TGFb SMAD3 inh inconclusive.
